# Sampled rows, rich in hits. Any-hit rate of the full collection: about 19%.
# HT1080 IDH1KD tx – kills HT-1080 cells with IDH1 knockdown; actives 2% (n = 360,000); AID 686971; HT-1080 IDH1 knockdown viability, ATP luminescence, 48 h; Potency, µM (series often up to 46.1 µM), for inactives: at the highest dose activity, negative = toxicity, hits mostly cytotoxic;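 further: 0% = DMSO wells and -100% = cell-free medium wells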
#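 In this qHTS, HT-1080 cells depleted of IDH1 are exposed for 48 h at 37 °C to compound titrations. Toxicity is scored from CellTiter-Glo luminescence, with DMSO as full viability and medium alone as none.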
# KB-3-1 cytotox – kills parental KB-3-1 adenocarcinoma cells | KB-3-1 viability, CellTiter-Glo ATP luminescence, 72 h | Potency, µM (doses to about 46.1 µM), most hits filed as cytotoxic | actives 1.4% (n = 400,000) | AID 1347075; further: nearly all actives have a fitted effect of over 60% in size
#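 Parental KB-3-1 viability, qHTS format: 72 h compound exposure, 37 °C; CellTiter-Glo; media-only wells and DMSO plates as controls; concentration-effect fits on corrected data.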
# HT1080NT lethal – kills 2HG-producing HT-1080-NT fibrosarcoma cells; Potency, µM (highest dose often 46.1 µM), inactives show top-dose activity, negative = less viability, actives largely listed as cytotoxic; actives 1.6% (n = 360,000); HT-1080-NT fibrosarcoma viability, CellTiter-Glo ATP luminescence, 48 h;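 further: NT is the 2HG producing partner of a matched IDH1 knockdown line; 0% = DMSO-treated cells and -100% = media-only wells without cells; nearly all actives have a fitted effect of over 55% in size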
#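 Fibrosarcoma NT cells, 750 per well in 5% FBS RPMI, were exposed to compound for 48 hours. Viability: CellTiter-Glo luminescence.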
# KB-V1 cytotox – KB-V1 MDR subline cytotoxicity | Potency, µM (top dose mostly 46.1 µM), usual class: cytotoxic | KB-V1 MDR cells viability, CellTiter-Glo, 72 h | actives 3.4% (n = 400,000); further: nearly all actives have a fitted effect of over 60% in size
#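 Readout: CellTiter-Glo luminescence, 10 min after addition. Cells: KB-V1 MDR subline, 72 h at 37 degrees C with compound. Analysis: corrected, normalized data fitted to concentration-effect curves.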
# DT40 TDP1 CPT – growth inhibition of DT40 Tdp1-/-;hTDP1 cells with camptothecin (screen for TDP1 inhibitors); chicken DT40 Tdp1-/-;hTDP1 cells + 20 nM CPT, ATP luminescence, 48 h; Potency, µM (doses to about 46.2 µM), for the others: at the top dose activity change, negative = growth inhibition, actives largely listed as inhibitors; actives 12% (n = 420,000); further: nearly all actives have a fitted effect of over 55% in size
#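 Cell growth measured by CellTiter-Glo luminescence after a minimum 48 h, 37 C compound exposure with 20 nM CPT in Tdp1-knockout DT40 cells stably expressing hTDP1, seeded 400/well; qHTS titration format.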
# DT40 TDP1 no CPT – qHTS for Inhibitors of human tyrosyl-DNA phosphodiesterase 1 (TDP1): qHTS in cells in absence of CPT; Potency, µM (doses to about 46.2 µM), for inactives: top-dose activity change, negative = growth inhibition, usual class: inhibitors; DT40 Tdp1-/- hTDP1 cells, no CPT, ATP luminescence, 48 h; actives 15% (n = 420,000); further: nearly all actives have a fitted effect of over 55% in size
#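 Chicken DT40 Tdp1-/- cells stably complemented with human TDP1 were seeded at 400 cells/well with DMSO in place of 20 nM camptothecin. After compound pinning, cells grew at least 48 hr at 37 °C; viability read by CellTiter-Glo luminescence.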
# * hit, by the source's call; i = inactive; ? = inconclusive; / = no result given; [ ] = dose if it differs, or a comment. The call rests on the fitted dose curve; in most records, active means well fitted curve in the direction sought with a large enough effect; inconclusive means small, poorly fitted or top-dose-only effect, or another doubt; inactive means no such curve, though single readings can be large; an effect the other way counts as inactive or inconclusive. Unless noted, on the % scale 0 is the no-effect control and ±100 the full control effect; potency means the concentration at half of the fitted maximal effect.
SMILES,HT1080 IDH1KD tx,KB-3-1 cytotox,HT1080NT lethal,KB-V1 cytotox,DT40 TDP1 CPT,DT40 TDP1 no CPT
COc1ccc(OC)c2c(/C=C/c3c[nH]c4ccccc34)ccnc12,/,4.1µM*,/,?,-111%,?
Cc1ccc(/C=C/C(=O)N2CCN(c3cccc(C(F)(F)F)c3)CC2)cc1,?,i,?,?,-18%,-7%
Cc1ccc2nc(Cl)c3cc(C(=O)N4CCCCC4C)sc3c2c1 (stereo unspecified),/,i,/,i,?,23µM*
c1ccc(-c2oc3ncnc(NCCN4CCOCC4)c3c2-c2ccccc2)cc1,-17%,i,?,i,?,?
Cc1cccc2c(/C=C/c3ccc(N(C)C)cc3)ccnc12,/,i,/,i,?,?
COc1ccc(CC(=O)N(Cc2ccccc2)c2cccc(C)c2)cc1OC,-8%,i,3%,?,?,15µM*
COc1ccc(/C=C/C(=O)c2cc(Cl)cc(Cl)c2O)c(OC)c1,0%,i,19%,i,-10%,?
CCN1C(=O)/C(=C/C=C2/Sc3ccc4ccccc4c3N2CCO)SC1=S,-2%,i,-11%,i,?,?
COc1cc(C(=O)OCC(=O)c2ccccc2)cc2c1OCCO2,-3%,i,-4%,i,-2%,-8%
COc1ccc(NC(=S)NCc2ccccc2)c(OC)c1,10%,i,19%,i,3%,?
O=C(CN1C(=O)CNC1=O)Nc1cc(Cl)cc(Cl)c1,-6%,i,-4%,i,17%,11%
Cc1ccc(C)c(S(=O)(=O)N2CCCC2CNC(=O)C(=O)NC2CCCC2)c1 (stereo unspecified),5%,i,5%,i,-8%,-32%
CCc1ccc(CNC(=O)COc2cc(=O)n(CC)c3ccccc23)cc1,/,?,/,i,?,26µM*
CC(=O)c1ccc(OCc2cc(C(=O)N3CCN(c4ccccc4)CC3C)no2)cc1 (stereo unspecified),-6%,i,-6%,i,?,18µM*
CO[C@@H]1CN(C)C(=O)c2cc(NC(=O)Nc3cc(F)ccc3F)ccc2OC[C@H](C)N(C(=O)c2cnccn2)C[C@@H]1C,-3%,i,1%,i,?,?
COc1ccccc1NC(=O)c1oc2ccc(C)cc2c1C,11%[9.24 µM],i,-7%,i,?,?
O=[N+]([O-])c1cc([N+](=O)[O-])c2cccnc2c1Oc1ccccc1O,-2%,i,-17%,?,2.6µM*,1.8µM*
CC1(C)Oc2ccc3ccc(=O)oc3c2C[C@H]1O[C@@H]1O[C@H](CO)[C@@H](O)[C@H](O)[C@H]1O,10%,i,1%,i,-12%,2%
O=C1CC[C@@H](CN(Cc2cccnc2)C2CCN(c3ccc(NC(=O)c4cnccn4)cc3)CC2)N1,/,/,/,/,2%,-19%
COc1ccc(NS(=O)(=O)c2cccc(C(=O)NNC(=O)CNC(=O)c3ccc(C)cc3)c2)cc1,4%,i,2%,?,-11%,-2%
COc1ccc(-n2cc(CNC3CCC(O)CC3)c(-c3cccc(F)c3)n2)cc1 (stereo unspecified),-13%,?,?,i,21µM*,21µM*
O=C1/C(=C/c2ccco2)N=C(N2CCCCC2)N1c1ccccc1,0%,i,8%,i,21µM*,18µM*
COc1ccc(/C=N/NC(=O)c2ccc3c(c2)OCCO3)cc1[N+](=O)[O-],-14%,i,0%,i,3%,2%
Cc1nn(C(=O)c2cccc(F)c2)c(C)c1S(=O)(=O)N1CCCCCC1,/,i,/,i,-5%,6%
O=C(COC(=O)c1ccc(Cl)nc1)Nc1nnc(-c2ccccc2)o1,20%,i,6%,15µM*,-18%,-6%
SMILES,HT1080 IDH1KD tx,KB-3-1 cytotox,HT1080NT lethal,KB-V1 cytotox,DT40 TDP1 CPT,DT40 TDP1 no CPT
CCOc1ccc(C2/C(=C(\O)c3ccc4c(c3)OCCO4)C(=O)C(=O)N2Cc2cccnc2)cc1OCC (stereo unspecified),-2%,i,3%,?,18%,1%
O=C(CSCC(=O)Nc1ccccc1)N/N=C/c1c(O)ccc2ccccc12,1.6µM*,?,3.2µM*,?,4.5µM*,4.5µM*
CNc1nc(N/N=C/c2cc([N+](=O)[O-])ccc2F)nc(Nc2ccccc2)n1,-5%,i,0%,?,13µM*,7.3µM*
CCN(CC)C(=O)NC1CCCCCCC1,7%,i,6%,i,1%,25%
O=C(Cn1cnc2c(cnn2-c2ccc(F)cc2)c1=O)OCc1ccccc1,11%,i,16%,i,2%,-12%
CSc1cccc(NC(=O)c2cccc(N3CCCS3(=O)=O)c2)c1,/,i,/,i,?,18µM*
O=C(OCC(=O)N1CCOCC1)C(c1ccccc1)c1ccccc1,4%,i,5%,21µM*,10%,4%
COc1ccc(C(=O)n2cc(C(C)=O)c3ccccc32)cc1,?,i,?,i,10µM*,15µM*
CC(=O)Nc1ccc(S(=O)(=O)O)c(OC(C)=O)c1,7%,i,0%,i,1%,10%
Cn1nc(N2CCN(S(=O)(=O)c3ccccc3)CC2)c(=O)n(C)c1=O,5%,i,-6%,i,?,?
Cc1ccc(OCC(=O)Nc2ccc(S(=O)(=O)Nc3ccccn3)cc2)c(C)c1,-5%,i,-5%,i,?,18µM*
COc1ccc(OC)c(-c2cnc(OC(C)(C)C)nc2OC(C)(C)C)c1,13µM*,?,?,?,21µM*,8.2µM*
O=C(O)C1CCCN(S(=O)(=O)c2ccc(-c3ccc(=O)[nH]n3)s2)C1 (stereo unspecified),7%,i,14%,i,-4%,32%
CS(=O)(=O)N1CCCCC1c1cc(C(=O)NCc2ccc(F)cc2)no1 (stereo unspecified),10%,i,?,i,-29%,-26%
COc1ccccc1C1=NC(c2ccc(F)cc2)N=C1C (stereo unspecified),-12%,18µM*,-9%,?,-10%,?
CCc1nc(C#N)c(N2CCCCC2)o1,8%,i,4%,?,-4%,0%
Cc1cc(C)cc(NC(=O)Cn2c(-c3cncs3)nc3ccccc32)c1,/,i,/,i,?,21µM*
